# Assay results from publication PMC11062922 (Nature Chemical Biology, 2023).
# Like-named read-outs stand apart in the source and are kept apart here.
# What was measured:
# Set-up in all cases: species or system human, MV4-11 + K-562 + COLO205 + SK-N-BE2 + OVCAR-8
# DYRK1A = conditions: read-out: apparent Kd, n = 1
# MARK4 = conditions: read-out: apparent Kd; compound concentrations:100 nM and 1000 nM (sheet 'Samples'); n = 1
# PRKCD = conditions: read-out: apparent Kd, n = 1
# PRKD2 = conditions: read-out: apparent Kd, n = 1
# PRKD3 = conditions: read-out: apparent Kd, n = 1
# RPS6KA6 = conditions: read-out: apparent Kd, n = 1
# CDKL5 = conditions: read-out: apparent Kd, n = 1
# CDK7 = conditions: read-out: apparent Kd, n = 1
# ERCC2 = conditions: read-out: apparent Kd, n = 1
# FER = conditions: read-out: apparent Kd, compound concentrations: 100 nM and 1000 nM (sheet 'Samples'), n = 1
# PRKCQ = conditions: read-out: apparent Kd, n = 1
# PTK2B = conditions: read-out: apparent Kd, compound concentrations: 100 nM and 1000 nM (sheet 'Samples'), n = 1
# FLT3 = conditions: read-out: apparent Kd, n = 1
# LATS1 = conditions: read-out: apparent Kd, n = 1
# MYLK3 = conditions: read-out: apparent Kd, n = 1
# PLK4 = conditions: read-out: apparent Kd, compound concentrations: 100 nM and 1000 nM (sheet 'Samples'), n = 1
# PRKAA1 = conditions: read-out: apparent Kd, n = 1
# PIP4K2C = conditions: read-out: apparent Kd; compound concentrations: 100 nM and 1000 nM (sheet 'Samples'), CATDS: 1.61438790686462E-2; n = 1
# PTK2 = conditions: read-out: apparent Kd; compound concentrations: 100 nM and 1000 nM (sheet 'Samples'), CATDS: 2.57578339913308E-2; n = 1
# STK10 = conditions: read-out: apparent Kd, compound concentrations: 100 nM and 1000 nM (sheet 'Samples'), n = 1
# [1] = compound concentrations:100 nM and 1000 nM (sheet 'Samples')
smiles,measurement,setting,value
Cc1occc1-c1nc(N)c(OC[C@@H](N)Cc2c[nH]c3ccccc23)cc1-c1cc2c(C)n[nH]c2cn1 [GSK1660450B],potency estimated from few doses,DYRK1A; [1],1.79 µM
same,potency estimated from few doses,MARK4,1.11 µM
same,potency estimated from few doses,PRKCD; [1],0.00862 µM
same,potency estimated from few doses,PRKD2; [1],0.386 µM
same,potency estimated from few doses,PRKD3; [1],0.17 µM
same,potency estimated from few doses,RPS6KA6; [1],0.0191 µM
O=C1N=C(N[C@@H](CO)Cc2ccccc2)S/C1=C\c1ccc2ncccc2c1 [RO4509200-000],potency estimated from few doses,"CDKL5; compound concentrations: 100 nM and 1000 nM (sheet 'Samples'), CATDS: 0.117206813575506",0.975 µM
same,potency estimated from few doses,"DYRK1A; compound concentrations: 100 nM and 1000 nM (sheet 'Samples'), CATDS: 0.168916103718072",0.44 µM
CNCC1CCn2c(c(C3=C(c4cn(C)c5ccccc45)C(=O)NC3=O)c3ccccc32)C1 (stereo not drawn) [RO0318676-000],potency estimated from few doses,"CDK7; compound concentrations: 100 nM and 1000 nM (sheet 'Samples'), CATDS: 3.3814045459066702E-2",0.945 µM
same,potency estimated from few doses,"ERCC2; compound concentrations: 100 nM and 1000 nM (sheet 'Samples'), CATDS: 3.3447385930038299E-2",0.976 µM
same,potency estimated from few doses,FER; CATDS: 3.4006049633961401E-2,0.929 µM
same,potency estimated from few doses,"PRKCD; compound concentrations: 100 nM and 1000 nM (sheet 'Samples'), CATDS: 0.12623439225341199",0.0487 µM
same,potency estimated from few doses,"PRKCQ; compound concentrations: 100 nM and 1000 nM (sheet 'Samples'), CATDS: 0.111424858077941",0.0613 µM
same,potency estimated from few doses,PTK2B; CATDS: 3.5074234548869702E-2,0.849 µM
same,potency estimated from few doses,"RPS6KA6; compound concentrations: 100 nM and 1000 nM (sheet 'Samples'), CATDS: 8.7281654841073406E-2",0.0987 µM
NS(=O)(=O)c1ccc(NC=C2C(=O)Nc3ccc4ncsc4c32)cc1 [GW589933X],potency estimated from few doses,"CDKL5; compound concentrations: 100 nM and 1000 nM (sheet 'Samples'), CATDS: 7.9596409580243901E-2",0.0524 µM
same,potency estimated from few doses,"FLT3; compound concentrations: 100 nM and 1000 nM (sheet 'Samples'), CATDS: 2.3969492803236899E-2",0.581 µM
same,potency estimated from few doses,"LATS1; compound concentrations: 100 nM and 1000 nM (sheet 'Samples'), CATDS: 1.9733333265128199E-2",1.02 µM
same,potency estimated from few doses,"MYLK3; compound concentrations: 100 nM and 1000 nM (sheet 'Samples'), CATDS: 0.127483608454634",0.0237 µM
same,potency estimated from few doses,"PRKD2; compound concentrations: 100 nM and 1000 nM (sheet 'Samples'), CATDS: 1.78038958195245E-2",1.46 µM
same,potency estimated from few doses,"PRKD3; compound concentrations: 100 nM and 1000 nM (sheet 'Samples'), CATDS: 1.69814633200863E-2",1.76 µM
Cl.Cn1cc(C2=C(c3c4n(c5ccccc35)CCNC4)C(=O)NC2=O)c2ccccc21 [RO0318365-001],potency estimated from few doses,"CDK7; compound concentrations: 100 nM and 1000 nM (sheet 'Samples'), CATDS: 7.1923944144695898E-2",0.734 µM
same,potency estimated from few doses,"ERCC2; compound concentrations: 100 nM and 1000 nM (sheet 'Samples'), CATDS: 7.4045119432564296E-2",0.696 µM
same,potency estimated from few doses,FER; CATDS: 6.02044843999179E-2,1.06 µM
same,potency estimated from few doses,PLK4; CATDS: 5.91687426181325E-2,1.1 µM
same,potency estimated from few doses,"PRKCD; compound concentrations: 100 nM and 1000 nM (sheet 'Samples'), CATDS: 4.8671677826933601E-2",1.81 µM
same,potency estimated from few doses,"PRKCQ; compound concentrations: 100 nM and 1000 nM (sheet 'Samples'), CATDS: 7.9846572084882106E-2",0.607 µM
same,potency estimated from few doses,PTK2B; CATDS: 6.7595952047570504E-2,0.828 µM
COc1cc[nH]c1/C=C1\C(=O)Nc2ccc(F)c(C#C[C@@H](O)[C@@H](N)[C@@H](C)O)c21 [RO0283120-000],potency estimated from few doses,CDK7; [1],0.445 µM
same,potency estimated from few doses,CDKL5; [1],0.0324 µM
same,potency estimated from few doses,ERCC2; [1],0.785 µM
same,potency estimated from few doses,FLT3; [1],0.0593 µM
same,potency estimated from few doses,LATS1; [1],0.125 µM
same,potency estimated from few doses,MARK4,0.703 µM
same,potency estimated from few doses,MYLK3; [1],0.827 µM
same,potency estimated from few doses,PRKAA1; [1],1.04 µM
same,potency estimated from few doses,PRKD2; [1],0.278 µM
same,potency estimated from few doses,PRKD3; [1],0.236 µM
O=C1N=C(NCCc2cccs2)S/C1=C\c1ccc2ncccc2c1 [RO4508348-000],potency estimated from few doses,"DYRK1A; compound concentrations: 100 nM and 1000 nM (sheet 'Samples'), CATDS: 0.139481417923777",0.734 µM
same,potency estimated from few doses,"FLT3; compound concentrations: 100 nM and 1000 nM (sheet 'Samples'), CATDS: 0.15045749947439399",0.638 µM
NS(=O)(=O)c1ccc(N/C=C2\C(=O)Nc3ccc4ncsc4c32)cc1 [GW297361X],potency estimated from few doses,"CDKL5; compound concentrations: 100 nM and 1000 nM (sheet 'Samples'), CATDS: 5.4362762723509199E-2",0.448 µM
same,potency estimated from few doses,"FLT3; compound concentrations: 100 nM and 1000 nM (sheet 'Samples'), CATDS: 4.1021562023835299E-2",0.799 µM
same,potency estimated from few doses,"MYLK3; compound concentrations: 100 nM and 1000 nM (sheet 'Samples'), CATDS: 0.13217199419509801",0.106 µM
same,potency estimated from few doses,"PRKD2; compound concentrations: 100 nM and 1000 nM (sheet 'Samples'), CATDS: 2.8859084082920799E-2",2.2 µM
COc1cc[nH]c1/C=C1\C(=O)Nc2ccc([N+](=O)[O-])c(N3CC[C@@H](O)C3)c21 [RO0504985-000],potency estimated from few doses,"CDKL5; compound concentrations: 100 nM and 1000 nM (sheet 'Samples'), CATDS: 0.118567124910979",0.0467 µM
same,potency estimated from few doses,"FLT3; compound concentrations: 100 nM and 1000 nM (sheet 'Samples'), CATDS: 3.5682803402027001E-2",0.989 µM
Cl.Cn1c(=O)c(Cc2ccccc2F)cc2cnc(NC3CCOCC3)nc21 [RO3305377-001],potency estimated from few doses,"CDK7; compound concentrations: 100 nM and 1000 nM (sheet 'Samples'), CATDS: 3.4029245989281497E-2",0.38 µM
same,potency estimated from few doses,"ERCC2; compound concentrations: 100 nM and 1000 nM (sheet 'Samples'), CATDS: 3.95504986982557E-2",0.299 µM
same,potency estimated from few doses,FER; CATDS: 3.5160978159500297E-2,0.361 µM
same,potency estimated from few doses,PIP4K2C,2.17 µM
same,potency estimated from few doses,PLK4; CATDS: 2.6104796567006299E-2,0.613 µM
same,potency estimated from few doses,"PRKAA1; compound concentrations: 100 nM and 1000 nM (sheet 'Samples'), CATDS: 2.1062710392343101E-2",0.98 µM
same,potency estimated from few doses,PTK2B; CATDS: 3.3520584845693903E-2,0.39 µM
same,potency estimated from few doses,PTK2,0.63 µM
same,potency estimated from few doses,"RPS6KA6; compound concentrations: 100 nM and 1000 nM (sheet 'Samples'), CATDS: 2.9562664752210699E-2",0.485 µM
CC(C)N1CC(=O)N(C)c2cnc(Nc3cccc(S(=O)(=O)CCN4CCOCC4)c3)nc21 [BI00009348],potency estimated from few doses,STK10; CATDS: 5.40109770146803E-2,1.45 µM
CNc1nccc(-c2ccc3c(N)n[nH]c3c2)n1 [GSK2206003A],potency estimated from few doses,"DYRK1A; compound concentrations: 100 nM and 1000 nM (sheet 'Samples'), CATDS: 5.2030559523690803E-2",1.37 µM
same,potency estimated from few doses,"MYLK3; compound concentrations: 100 nM and 1000 nM (sheet 'Samples'), CATDS: 6.3436586084605395E-2",0.601 µM
same,potency estimated from few doses,STK10; CATDS: 6.2859781396148603E-2,0.622 µM
CCn1c(-c2nonc2N)nc2cncc(Br)c21 [SB-738004],potency estimated from few doses,DYRK1A; [1],0.717 µM
same,potency estimated from few doses,FLT3; [1],1.19 µM
same,potency estimated from few doses,PRKCD; [1],0.649 µM
same,potency estimated from few doses,PRKCQ; [1],2.39 µM
